Source: PubChem BioAssay AID720566 (Broad Institute, 2013)
Results with a measured potency or affinity are listed apart. Active and inactive are the calls of the source.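 How the source made its calls: active means in all runs, an absorbance decrease of 25% or more of the average positive control decrease; inconclusive means runs conflict, with both active and inactive results; inactive means all runs inactive, opposite-direction effects included.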

These molecules were tested against Protein disulfide-isomerase A6 (Homo sapiens) (UniProt Q15084) (assay: reduced insulin turbidity driven by ERp5 (PDIA6) – biochemical, absorbance 650 nm, cherry-picked samples, dose response (AID 720566;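 further: negative values mean less insulin aggregation so ERp5 inhibition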)). Details: Recombinant ERp5 insulin aggregation; series mostly up to 35 µM.
Sequence of Protein disulfide-isomerase A6 (Homo sapiens) (Q15084 whole entry, looked up): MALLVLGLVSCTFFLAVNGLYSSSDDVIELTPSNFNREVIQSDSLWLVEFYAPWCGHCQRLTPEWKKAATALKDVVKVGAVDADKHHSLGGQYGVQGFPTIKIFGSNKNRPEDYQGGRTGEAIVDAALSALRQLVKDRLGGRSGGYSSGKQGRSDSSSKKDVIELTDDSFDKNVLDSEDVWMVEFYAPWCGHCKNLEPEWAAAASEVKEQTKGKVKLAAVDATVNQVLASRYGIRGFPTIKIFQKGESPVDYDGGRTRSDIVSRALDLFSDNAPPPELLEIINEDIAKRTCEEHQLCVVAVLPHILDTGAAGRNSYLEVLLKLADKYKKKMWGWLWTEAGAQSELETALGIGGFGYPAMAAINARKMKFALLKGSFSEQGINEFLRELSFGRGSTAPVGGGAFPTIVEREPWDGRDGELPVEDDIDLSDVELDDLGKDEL

outcome, inactive:
Cc1ccc(S(=O)(=O)N(CC(O)CN2CCOCC2)c2cccc([N+](=O)[O-])c2)cc1 (stereo not drawn)
CCN1[C@@H]2c3ccc(-c4ccccc4)c(=O)n3C[C@@H]2[C@@H](CO)[C@@H]1C(=O)NCC(F)(F)F
CCC(=O)Nc1ccc2c(c1)C(=O)N(C)[C@H]1CC[C@@H](CC(=O)NCC3CC3)O[C@@H]1CO2
COc1ccc2c3c([nH]c2c1)[C@@H](CO)N(C(=O)C1CCCC1)CC31CCN(C(=O)NC(C)C)CC1
O=C(N/N=C1\CCCc2ccccc21)c1ccccc1Cl
CCCN(C)C[C@@H]1Oc2cc(-c3ccc(F)cc3)ccc2S(=O)(=O)N([C@@H](C)CO)C[C@@H]1C
C[C@H](CO)N1C[C@H](C)[C@@H](CN(C)Cc2ccc(C(=O)O)cc2)Oc2ccc(NS(=O)(=O)c3cccs3)cc2CC1=O
CCN(c1ccccc1)S(=O)(=O)c1ccc(OC)c(NC(=O)c2c(C)noc2C)c1
CC(=O)Nc1ccc2c(c1)C(=O)N(C)[C@H]1CC[C@@H](CC(=O)NCC3CC3)O[C@H]1CO2
CCC(=O)Nc1ccc2c(c1)OC[C@H](C)N(Cc1cccnc1)C[C@H](C)[C@H](OC)CN(C)C2=O
CN1C(=O)c2cc(NC(=O)C3CCCCC3)ccc2OC[C@@H]2O[C@@H](CC(=O)NC3CCCC3)CC[C@H]21
COc1ccccc1CN(C)c1ccc(S(=O)(=O)N2CCN(C)CC2)cn1
C/C=C/c1ccc2c(c1)O[C@@H](CN(C)S(C)(=O)=O)[C@H](C)CN([C@@H](C)CO)S2(=O)=O
CCC1(CC)NC(=O)N(CC(=O)OC(C)C(=O)Nc2ccc(NC(C)=O)cc2)C1=O (stereo not drawn)
COC(=O)C[C@@H]1C[C@@H]2c3cc(NC(=O)Cc4ccncc4)ccc3O[C@@H]2[C@H](CO)O1
C[C@H]1CN([C@@H](C)CO)C(=O)Cc2cc(NC(=O)Nc3cccc4ccccc34)ccc2O[C@H]1CN(C)C(=O)Nc1cccc2ccccc12
O=C(C[C@H]1C[C@@H]2c3cc(NC(=O)NC4CCCC4)ccc3O[C@@H]2[C@@H](CO)O1)NCc1ccc(Cl)cc1
CN(C)C(=O)C[C@@H]1C[C@H]2c3cc(NS(C)(=O)=O)ccc3O[C@H]2[C@@H](CO)O1
COc1ccc2c3c([nH]c2c1)[C@H](CO)N(C(=O)CN(C)C)CC31CCN(CC2CCCC2)CC1
COCC(=O)N(C)C[C@H]1Oc2cc(C#CC(C)(C)O)ccc2S(=O)(=O)N([C@@H](C)CO)C[C@@H]1C
C[C@@H]1CN([C@H](C)CO)S(=O)(=O)c2ccc(-c3ccc(F)cc3)cc2O[C@@H]1CN(C)CC1CC1
CN(C)C(=O)C[C@@H]1C[C@@H]2c3cc(NS(C)(=O)=O)ccc3O[C@@H]2[C@H](CO)O1
Cc1ccc2nc(-c3cccc(Br)c3)c(Cc3cccc(Cl)c3)n2c1
COC(=O)[C@]1(C)N[C@H](CN(C)S(=O)(=O)c2ccc(OC(F)(F)F)cc2)[C@@H]2C(=O)N(C)C(=O)[C@@H]21
C[C@@H]1CN([C@@H](C)CO)C(=O)Cc2cc(NC(=O)Nc3ccc(C(F)(F)F)cc3)ccc2O[C@@H]1CN(C)Cc1ccc(Cl)c(Cl)c1
COCCNC(=O)c1ccccc1NS(=O)(=O)c1ccc(C)c([N+](=O)[O-])c1
CCCNC(=O)C[C@H]1C[C@H]2c3cc(NS(C)(=O)=O)ccc3O[C@H]2[C@@H](CO)O1
CC(C)(C)c1cc(NC(=O)c2ccco2)no1
Cc1ccc(NC(=O)COc2ccccc2)c(NC(=O)c2ccco2)c1
CC(C)CC#Cc1cnc2c(c1)C(=O)N([C@H](C)CO)C[C@H](C)[C@H](CN(C)Cc1ccccc1C(=O)O)O2
CC(=O)Nc1ccc2c(c1)C(=O)N(C)[C@@H]1CC[C@@H](CC(=O)NCC3CC3)O[C@H]1CO2
CN(C)C(=O)C[C@H]1C[C@H]2c3cc(NS(C)(=O)=O)ccc3O[C@H]2[C@H](CO)O1
C[C@H](CO)N1C[C@H](C)[C@@H](CN(C)S(=O)(=O)c2cn(C)cn2)Oc2ccc(NC(=O)c3ccncc3)cc2CC1=O
